Our source for the inhibition values is ChEMBL document CHEMBL1961873, “Compounds: GSK PKIS; Assays: Nanosyn kinase panel” (2012).

Assay [1] concerns the target Fibroblast growth factor receptor 4 (Homo sapiens) (UniProt P22455). The note with it: at 1 µM.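 Note: reported figure is the averaged percent inhibition of FGFR4, from the GSK PKIS kinase screening panel.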
The target of assay [2] is Tyrosine-protein kinase Fgr (Homo sapiens) (UniProt P09769). The note with it: at 0.1 µM.
The target is the same in assay [3]. Conditions: at 1 µM.
The target in assay [4] is Vascular endothelial growth factor receptor 1 (Homo sapiens) (UniProt P17948). The note with it: at 0.1 µM.
Assay [5] shares this target. Conditions: at 1 µM.
For assay [6], the target named is Receptor-type tyrosine-protein kinase FLT3 (Homo sapiens) (UniProt P36888). The note with it: at 0.1 µM.
Assay [7] shares this target. Conditions: at 1 µM.
Assay [8] has as its system T1, Receptor-type tyrosine-protein kinase FLT3 (Homo sapiens), P36888 [D835Y].
T1 sequence (whole entry): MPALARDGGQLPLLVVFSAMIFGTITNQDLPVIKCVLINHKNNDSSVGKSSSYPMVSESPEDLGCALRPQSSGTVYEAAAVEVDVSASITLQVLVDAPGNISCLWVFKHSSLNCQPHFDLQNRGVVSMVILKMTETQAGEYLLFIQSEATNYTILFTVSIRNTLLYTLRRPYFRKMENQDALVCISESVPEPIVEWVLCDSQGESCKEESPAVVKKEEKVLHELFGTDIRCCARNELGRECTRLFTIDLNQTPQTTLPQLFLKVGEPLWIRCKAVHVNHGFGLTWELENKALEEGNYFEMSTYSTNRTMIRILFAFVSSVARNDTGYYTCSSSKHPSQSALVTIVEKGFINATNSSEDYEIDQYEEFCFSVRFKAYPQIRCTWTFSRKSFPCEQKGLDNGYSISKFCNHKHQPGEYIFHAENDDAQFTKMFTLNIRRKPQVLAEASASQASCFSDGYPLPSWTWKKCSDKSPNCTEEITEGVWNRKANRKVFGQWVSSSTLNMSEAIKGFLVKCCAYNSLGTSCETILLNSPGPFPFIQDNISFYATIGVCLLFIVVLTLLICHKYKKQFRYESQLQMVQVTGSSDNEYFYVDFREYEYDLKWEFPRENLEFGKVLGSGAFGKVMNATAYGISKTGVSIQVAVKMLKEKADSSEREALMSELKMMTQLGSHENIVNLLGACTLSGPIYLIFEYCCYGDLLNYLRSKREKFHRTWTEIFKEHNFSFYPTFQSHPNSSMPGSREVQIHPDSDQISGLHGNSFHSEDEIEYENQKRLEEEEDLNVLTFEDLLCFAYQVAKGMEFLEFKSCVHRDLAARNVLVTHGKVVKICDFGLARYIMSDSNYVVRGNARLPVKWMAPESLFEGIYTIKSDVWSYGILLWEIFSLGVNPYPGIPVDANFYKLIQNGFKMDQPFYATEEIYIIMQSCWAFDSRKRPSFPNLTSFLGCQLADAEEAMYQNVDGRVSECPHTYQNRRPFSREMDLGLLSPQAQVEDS
The note with it: at 0.1 µM.

Assay [9] concerns the target Non-receptor tyrosine-protein kinase TYK2 (Homo sapiens) (UniProt P29597). The note with it: at 1 µM.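 Note: values are mean percent inhibition of TYK2 kinase.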
Assay [10] concerns the target T2, Tyrosine-protein kinase receptor TYRO3 (Homo sapiens) (UniProt Q06418).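 Note: reported percentages are averaged inhibition values of TYRO3 kinase activity.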
T2 sequence (whole entry): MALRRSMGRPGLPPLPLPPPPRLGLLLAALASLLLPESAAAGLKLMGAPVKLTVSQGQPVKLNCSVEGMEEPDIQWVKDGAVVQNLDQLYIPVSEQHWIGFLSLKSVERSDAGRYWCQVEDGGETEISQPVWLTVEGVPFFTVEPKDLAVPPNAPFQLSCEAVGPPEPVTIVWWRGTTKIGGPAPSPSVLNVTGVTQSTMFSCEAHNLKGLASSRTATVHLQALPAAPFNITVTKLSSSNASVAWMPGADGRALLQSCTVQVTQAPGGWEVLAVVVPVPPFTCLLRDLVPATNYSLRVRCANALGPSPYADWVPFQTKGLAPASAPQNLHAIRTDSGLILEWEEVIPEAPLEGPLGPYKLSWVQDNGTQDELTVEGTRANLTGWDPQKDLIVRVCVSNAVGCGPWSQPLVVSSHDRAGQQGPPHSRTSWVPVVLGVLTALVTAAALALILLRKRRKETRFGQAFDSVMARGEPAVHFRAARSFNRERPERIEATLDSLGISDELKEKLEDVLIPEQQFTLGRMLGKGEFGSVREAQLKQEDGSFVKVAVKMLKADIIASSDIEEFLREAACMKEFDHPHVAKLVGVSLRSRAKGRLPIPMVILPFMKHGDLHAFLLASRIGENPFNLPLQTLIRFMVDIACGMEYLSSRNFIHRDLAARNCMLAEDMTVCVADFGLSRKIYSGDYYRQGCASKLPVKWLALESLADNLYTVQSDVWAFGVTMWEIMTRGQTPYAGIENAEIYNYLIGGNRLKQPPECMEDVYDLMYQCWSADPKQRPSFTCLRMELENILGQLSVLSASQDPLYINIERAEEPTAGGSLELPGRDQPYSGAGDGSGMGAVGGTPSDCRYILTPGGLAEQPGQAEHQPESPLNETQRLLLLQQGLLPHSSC
The note with it: at 0.1 µM.

Where “and” joins values, the source holds several entries; their conditions need not be identical. Equal values may be shown once.

Fibroblast growth factor receptor 4 (Homo sapiens), sequence (P22455 22-802 limits assumed): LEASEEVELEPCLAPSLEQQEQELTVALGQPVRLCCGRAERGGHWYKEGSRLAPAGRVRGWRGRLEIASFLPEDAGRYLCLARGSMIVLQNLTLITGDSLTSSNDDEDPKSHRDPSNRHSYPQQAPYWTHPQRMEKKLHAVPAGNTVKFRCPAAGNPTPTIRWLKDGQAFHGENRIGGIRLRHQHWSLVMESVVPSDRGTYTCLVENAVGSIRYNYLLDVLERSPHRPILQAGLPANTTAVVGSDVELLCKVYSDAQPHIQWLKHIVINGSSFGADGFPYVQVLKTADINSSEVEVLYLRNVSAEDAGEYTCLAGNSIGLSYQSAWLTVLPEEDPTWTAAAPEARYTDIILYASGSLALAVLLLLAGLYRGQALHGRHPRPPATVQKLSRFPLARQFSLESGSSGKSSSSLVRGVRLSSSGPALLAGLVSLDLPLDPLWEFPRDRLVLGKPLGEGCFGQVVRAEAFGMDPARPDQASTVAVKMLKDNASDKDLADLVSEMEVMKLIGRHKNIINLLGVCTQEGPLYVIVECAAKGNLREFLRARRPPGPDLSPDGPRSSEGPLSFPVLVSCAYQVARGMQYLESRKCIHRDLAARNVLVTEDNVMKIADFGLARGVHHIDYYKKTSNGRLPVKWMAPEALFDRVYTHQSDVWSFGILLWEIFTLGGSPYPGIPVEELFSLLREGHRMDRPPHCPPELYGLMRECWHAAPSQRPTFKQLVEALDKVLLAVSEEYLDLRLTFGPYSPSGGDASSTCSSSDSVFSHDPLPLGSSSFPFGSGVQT
Vascular endothelial growth factor receptor 1 (Homo sapiens), sequence (P17948 whole entry): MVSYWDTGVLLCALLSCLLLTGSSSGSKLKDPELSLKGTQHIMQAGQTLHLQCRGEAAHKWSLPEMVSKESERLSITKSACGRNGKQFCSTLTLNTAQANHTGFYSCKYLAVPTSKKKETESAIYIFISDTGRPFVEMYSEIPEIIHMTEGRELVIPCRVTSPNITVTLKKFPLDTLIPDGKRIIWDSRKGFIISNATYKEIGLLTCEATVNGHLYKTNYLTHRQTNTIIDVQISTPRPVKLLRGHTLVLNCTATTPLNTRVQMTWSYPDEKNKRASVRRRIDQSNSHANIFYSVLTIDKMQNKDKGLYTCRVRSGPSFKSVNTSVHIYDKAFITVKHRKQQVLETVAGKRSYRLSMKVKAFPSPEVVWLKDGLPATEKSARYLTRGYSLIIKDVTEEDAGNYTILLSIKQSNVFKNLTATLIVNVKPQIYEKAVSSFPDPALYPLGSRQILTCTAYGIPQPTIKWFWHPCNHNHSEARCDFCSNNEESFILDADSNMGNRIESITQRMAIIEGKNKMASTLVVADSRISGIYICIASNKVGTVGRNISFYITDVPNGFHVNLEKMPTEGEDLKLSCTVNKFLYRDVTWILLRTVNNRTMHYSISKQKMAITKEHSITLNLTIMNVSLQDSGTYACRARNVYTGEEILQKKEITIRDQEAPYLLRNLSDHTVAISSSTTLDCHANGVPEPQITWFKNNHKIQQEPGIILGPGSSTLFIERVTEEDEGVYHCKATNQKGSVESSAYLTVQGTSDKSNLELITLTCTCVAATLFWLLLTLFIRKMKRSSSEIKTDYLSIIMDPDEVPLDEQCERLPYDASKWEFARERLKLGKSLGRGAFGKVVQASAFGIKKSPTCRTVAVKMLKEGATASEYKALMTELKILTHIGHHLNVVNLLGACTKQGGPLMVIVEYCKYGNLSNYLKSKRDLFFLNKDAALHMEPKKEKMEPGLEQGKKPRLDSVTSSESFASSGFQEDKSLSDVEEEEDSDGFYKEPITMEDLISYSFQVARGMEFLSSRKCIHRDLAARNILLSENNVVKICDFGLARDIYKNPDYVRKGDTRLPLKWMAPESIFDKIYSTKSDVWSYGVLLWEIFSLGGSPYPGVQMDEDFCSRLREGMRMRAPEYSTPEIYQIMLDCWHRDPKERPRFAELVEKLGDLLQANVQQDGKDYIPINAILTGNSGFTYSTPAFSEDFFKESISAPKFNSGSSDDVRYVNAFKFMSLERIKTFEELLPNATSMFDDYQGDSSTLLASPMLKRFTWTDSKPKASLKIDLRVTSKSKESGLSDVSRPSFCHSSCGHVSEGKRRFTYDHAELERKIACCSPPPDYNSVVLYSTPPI
Non-receptor tyrosine-protein kinase TYK2 (Homo sapiens), sequence (P29597 whole entry): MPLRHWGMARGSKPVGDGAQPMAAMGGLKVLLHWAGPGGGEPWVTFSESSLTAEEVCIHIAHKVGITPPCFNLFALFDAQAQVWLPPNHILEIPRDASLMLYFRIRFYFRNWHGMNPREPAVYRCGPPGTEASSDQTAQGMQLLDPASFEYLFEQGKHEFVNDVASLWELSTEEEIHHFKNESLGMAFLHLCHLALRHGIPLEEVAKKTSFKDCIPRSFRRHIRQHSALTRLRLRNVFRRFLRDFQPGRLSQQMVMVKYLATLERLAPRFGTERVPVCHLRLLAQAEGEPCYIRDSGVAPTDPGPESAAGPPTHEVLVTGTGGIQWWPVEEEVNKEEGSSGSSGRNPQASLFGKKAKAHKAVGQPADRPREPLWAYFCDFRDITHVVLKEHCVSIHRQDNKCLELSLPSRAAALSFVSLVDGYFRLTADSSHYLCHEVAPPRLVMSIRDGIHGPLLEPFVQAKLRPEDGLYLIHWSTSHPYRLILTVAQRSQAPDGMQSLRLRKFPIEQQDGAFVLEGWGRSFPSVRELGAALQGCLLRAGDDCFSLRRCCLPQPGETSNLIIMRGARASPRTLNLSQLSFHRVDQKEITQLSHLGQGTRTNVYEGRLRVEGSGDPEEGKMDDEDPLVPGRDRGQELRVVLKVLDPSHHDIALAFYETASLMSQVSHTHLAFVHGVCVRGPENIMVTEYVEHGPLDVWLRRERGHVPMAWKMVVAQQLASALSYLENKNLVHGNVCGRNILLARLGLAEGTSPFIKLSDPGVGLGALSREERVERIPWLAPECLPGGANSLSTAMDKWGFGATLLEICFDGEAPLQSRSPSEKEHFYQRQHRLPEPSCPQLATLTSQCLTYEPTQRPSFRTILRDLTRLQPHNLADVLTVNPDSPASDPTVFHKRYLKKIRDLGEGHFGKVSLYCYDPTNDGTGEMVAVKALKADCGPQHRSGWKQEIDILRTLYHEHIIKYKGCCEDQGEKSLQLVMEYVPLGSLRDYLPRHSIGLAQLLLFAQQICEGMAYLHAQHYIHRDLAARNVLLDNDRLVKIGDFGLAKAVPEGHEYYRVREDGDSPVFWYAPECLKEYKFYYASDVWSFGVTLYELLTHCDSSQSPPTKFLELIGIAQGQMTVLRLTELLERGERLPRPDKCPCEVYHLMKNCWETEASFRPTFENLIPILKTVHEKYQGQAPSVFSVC
Tyrosine-protein kinase Fgr (Homo sapiens), sequence (P09769 2-529 limits assumed): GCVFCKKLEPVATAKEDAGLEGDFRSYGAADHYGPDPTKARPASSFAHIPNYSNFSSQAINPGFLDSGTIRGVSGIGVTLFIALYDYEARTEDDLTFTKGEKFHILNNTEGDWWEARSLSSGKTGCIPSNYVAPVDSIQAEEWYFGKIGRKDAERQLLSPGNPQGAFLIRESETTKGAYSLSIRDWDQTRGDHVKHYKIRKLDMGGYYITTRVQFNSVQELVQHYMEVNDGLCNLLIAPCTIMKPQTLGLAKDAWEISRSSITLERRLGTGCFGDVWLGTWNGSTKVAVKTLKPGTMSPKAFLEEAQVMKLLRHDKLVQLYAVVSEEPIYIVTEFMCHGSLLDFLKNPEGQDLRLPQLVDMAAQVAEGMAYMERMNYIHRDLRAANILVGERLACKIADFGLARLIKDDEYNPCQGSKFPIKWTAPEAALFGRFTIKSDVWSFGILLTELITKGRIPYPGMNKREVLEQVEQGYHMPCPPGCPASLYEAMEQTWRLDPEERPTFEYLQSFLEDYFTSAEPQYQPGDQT

As for `c1ccc(-c2n[nH]cc2-c2ccnc(-c3ccc(OCCn4ccnc4)cc3)c2)nc1`, the inhibition (in general, the relative decrease from the control value, in per cent) in [1] was 4.5%; in [2], 0.78%; in assay [3], 2.78%; in assay [4], 5.66%; in assay [5], 29.5%; in [6], -0.04%. The inhibition in [7] was 2.15%; in [8], 2.71%; in assay [9], -0.27%; in assay [10] it was 1.13%.

In the case of `CN1CCC(C(=O)Nc2n[nH]c3nc(-c4ccc(O)cc4)c(Br)cc23)CC1`, the inhibition was -2.79% and 2.44% in [1]; 4.74% and 1.32% in assay [2]; 4.79% and 3.79% in assay [3]; -0.55% and 2.25% in assay [4]; 1.75% and 2.84% in assay [5]; 1.75% and 4.1% in [6]. Besides, the inhibition in assay [7] is 5.59% and 2.93%; in assay [8] it was -2.26% and 1.33%; in assay [9] it was -0.92% and -0.98%; in assay [10], 2.21% and 0.67%.

As to `NS(=O)(=O)c1cccc(N/C=C2\C(=O)Nc3ccccc32)c1`, the inhibition was 3.92% in [1]; 5.5% in assay [2]; 13.8% in assay [3]; 7.92% in assay [4]; 15.2% in [5]; 5.75% in assay [6]. Further, the inhibition in assay [7] is 36.4%; in assay [8] it was 1.52%; in assay [9], -1.95%; in [10], 3.33%.

With `CC1=C(C(=O)Nc2ccc3[nH]nc(C)c3c2)C(c2ccc(C(F)(F)F)cc2)CC(=O)N1` (stereo not given), the inhibition in [1] was 2.06%; in [2], 1.2%; in assay [3] it was 3.75%; in assay [4], 1.04%; in assay [5] it was 5.46%; in assay [6], -0.53%. For the same compound, the inhibition was found to be 3.38% in assay [7], 0.37% in assay [8], 37.5% in assay [9] and 2.07% in assay [10].

As to `CS(=O)(=O)CCNCc1ccc(-c2ccc3ncnc(Nc4ccc(OCc5cccc(C(F)(F)F)c5)cc4)c3c2)o1`, the inhibition was 1.52% in assay [1]; 0.16% in assay [2]; 3.55% in [3]; 1.21% in assay [4]; 2.94% in assay [5]; 10.4% in [6]. Further, the inhibition is 28.9% in assay [7], 0.04% in [8], -4.13% in [9] and 0.61% in assay [10].

Regarding `COC(=O)Nc1nc2ccc(Oc3ccc(NC(=O)Nc4cc(C(F)(F)F)ccc4F)cc3)cc2s1`, the inhibition was found to be 3.25% in [1]; 1.85% in assay [2]; 9.94% in assay [3]; 36% in assay [4]; 78.1% in assay [5]; 11.2% in assay [6]. Moreover, the inhibition in [7] is 47.1%; in [8] it was -0.17%; in assay [9], 1.02%; in assay [10] it was 6.26%.

As for `COc1cc2c(cc1Nc1nc(Nc3cccc(F)c3C(N)=O)c3cc[nH]c3n1)N(C(=O)CN1CCN(C(C)C)CC1)CC2`, the inhibition in [1] is 1.15%; in assay [2], 0.5%; in [3], 0.3%; in assay [4], -1.2%; in assay [5] it was 1.09%; in assay [6], 1.14%. Further, the inhibition was 0.93% in [7], -4.8% in assay [8], -1.21% in assay [9] and -0.96% in assay [10].

On to `O=C(O[C@H]1CN[C@H](C#Cc2cc3ncnc(Nc4ccc(OCc5cccc(F)c5)c(Cl)c4)c3s2)C1)N1CCOCC1`, for which the inhibition in assay [1] was -0.16%; in assay [2] it was 4.25%; in assay [3], 1.43%; in assay [4], 1.9%; in assay [5], -0.14%; in assay [6], 3.48%. For the same compound, the inhibition in [7] was 2.29%; in assay [8], -1.46%; in assay [9], -3.98%; in assay [10] it was 3.72%.

As for `CNC(=O)c1ncccc1Nc1nc(Nc2cc3c(cc2OC)CCCN3C(=O)CN(C)C)nc2[nH]ccc12`, the inhibition was 0.76% in assay [1]; 1.73% in assay [2]; 7.26% in assay [3]; 0.02% in [4]; -0.67% in assay [5]; 3.6% in assay [6]. Further, the inhibition in assay [7] was 4.13%; in assay [8], 1.41%; in assay [9], -1.39%; in assay [10], 4.43%.

With `COc1cccc(Nc2nccc(-c3cnn4ncccc34)n2)c1`, the inhibition in [1] stood at 1.33%; in assay [2], 7.08%; in assay [3], 19.3%; in [4] it was 9.62%; in assay [5], 25.1%; in [6], 33%. For the same compound, the inhibition in assay [7] amounted to 78.9%; in assay [8], 16.7%; in [9], 30.3%; in [10] it was 3.96%.

As to `COc1ccccc1-c1cc(/C=C2\C(=O)Nc3ncc(Br)cc32)cc(Br)c1O`, the inhibition in assay [1] came out at 1.97%; in assay [2], 2.7%; in assay [3] it was 11.6%; in assay [4] it was 3.32%; in assay [5], 4.73%; in assay [6], 4.36%. In addition, the inhibition in assay [7] is 6.62%; in [8] it was -5.55%; in [9], -1.22%; in assay [10] it was 7.47%.

Take `NS(=O)(=O)c1ccc(N/N=C2\C(=O)Nc3cccc(CCc4ccncc4)c32)cc1`: the inhibition is 1.66% in [1]; 4.48% in [2]; 10.8% in [3]; 5.3% in assay [4]; 12% in [5]; 64.3% in assay [6]. The inhibition is 79.3% in assay [7], 50.7% in assay [8], -1.59% in [9] and 0.03% in [10].

With `FC(F)(F)CNc1nccc(-c2cnn3ncccc23)n1`, the inhibition was -0.36% in assay [1]; 2.09% in assay [2]; 3.01% in [3]; -0.04% in assay [4]; 0.56% in assay [5]; 0.41% in assay [6]. Moreover, the inhibition in assay [7] was -1.47%; in assay [8], -2.63%; in assay [9], -2.6%; in [10] it was 0.93%.

As for `c1cnn2ncc(-c3ccnc(NCCCN4CCOCC4)n3)c2c1`, the inhibition came to 2.53% in assay [1]; 2.2% in [2]; 0.54% in assay [3]; 1.65% in assay [4]; 0.94% in assay [5]; 0.76% in assay [6]. The inhibition in assay [7] was 1.48%; in [8] it was 0.21%; in assay [9], -3.09%; in assay [10] it was 3.23%.

Take `O=C1Nc2ccccc2/C1=C1\CCc2cc(O)ccc21`: the inhibition came to 3.99% in assay [1]; 2.44% in [2]; 15.4% in assay [3]; 12.7% in assay [4]; 25.7% in [5]; 40.7% in assay [6]. Moreover, the inhibition in assay [7] turned out to be 85.5%; in assay [8], 27.1%; in assay [9], 6.88%; in assay [10], 4.69%.
